The source of these data is PubChem BioAssay (EPA / NIEHS).

Several values for one entry are separate records, joined by “and”; a condition that tells them apart may be missing. Equal entries are not always repeated. More than one record can exist for a structure, and the calls need not agree. Activity calls are given as the source filed them. The calls were made as follows: active = hit-call score of the fitted dose curve at least 0.9, where 1 is the maximum; inactive = score below 0.9.

Test [1] can be described thus: APR_HepG2_P-H2AX_72hr: Apredica 72-hour HepG2 Assay for H2AX Phosphorylation (AID 2282916).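 Also: phospho-histone H2A.x immunostain intensity per cell marking DNA damage.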 The note with it: imaging, actives raise or lower the signal. The method in brief:
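Phospho-histone H2A.x immunofluorescence, multiplexed with Hoechst and c-Jun, quantified by high-content imaging. Compounds applied to HepG2 for 72 h across ten concentrations (0.39–200 uM, 0.5% DMSO), in duplicate; DMSO baseline.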

Test [2] can be described thus: APR_HepG2_MitoMembPot_72hr: Apredica 72-hour HepG2 Assay for Mitochondrial Membrane Potential (AID 2282917). As to conditions: imaging, actives raise or lower the signal. The method in brief: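 HepG2 cells dosed 72 hr with compound at 0.39–200 uM in duplicate, 0.5% v/v DMSO final. Mitochondria stained with 250 nM MitoTracker Red CMXRos for 30 min before formaldehyde fixation, imaged by high-content fluorescence; bidirectional fit versus DMSO.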

Test [3] can be described thus: APR_HepG2_MitoticArrest_72hr: Apredica 72-hour HepG2 Assay for Mitotic Arrest (AID 2282918). The note with it: high-content imaging, actives raise or lower the signal. The method in brief:
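High-content imaging of fixed human HepG2 cells after 72 h compound exposure (0.39–200 uM, duplicates, 0.5% DMSO); mitotic arrest scored from phospho-histone H3 and nuclear Hoechst staining relative to DMSO.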

The nature of test [4]: APR_HepG2_MicrotubuleCSK_72hr: Apredica 72-hour HepG2 Assay for Microtubule CSK Stabilty (AID 2282919). The note with it: HepG2 microtubule cytoskeleton, high-content imaging, actives raise or lower the signal. The method, boiled down: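 HepG2, 72 hr cmpd exposure, 0.39–200 uM (10 pts, duplicate), 0.5% DMSO. 3.7% formaldehyde fix, 0.5% Triton perm, anti-alpha-tubulin/Cy5 plus Hoechst. HCS fluorescence intensity; bidirectional fit vs DMSO baseline; taxol as positive control.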

Test [5] can be described thus: APR_HepG2_P-H2AX_24hr: Apredica 24-hour HepG2 Assay for H2AX Phosphorylation (AID 2282920). As to conditions: high-content imaging, actives raise or lower the signal. The method, boiled down:
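High-content imaging of phospho-histone H2A.x immunofluorescence, nuclei counterstained with Hoechst 33342, in fixed HepG2 cells. Compounds ran 0.39–200 uM in duplicate for 24 h, final DMSO 0.5%. Signal change fitted both directions against DMSO.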

Test [6] can be described thus: APR_HepG2_StressKinase_72hr: Apredica 72-hour HepG2 Assay for Stress Kinase (AID 2282921). As to conditions: HepG2 stress kinase (phospho-c-Jun) imaging, actives raise or lower the signal. The method in brief: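 Stress kinase signal is phospho-c-Jun immunofluorescence (1:500 primary, Cy3 secondary) in fixed, permeabilized human HepG2 cells imaged at 20x. Exposure lasted 72 hr over ten concentrations from 0.39 to 200 uM, 0.5% DMSO, in duplicate. Bidirectional fit versus DMSO.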

The nature of test [7]: APR_HepG2_StressKinase_24hr: Apredica 24-hour HepG2 Assay for Stress Kinase (AID 2282922). The note with it: HepG2 stress kinase (phospho-c-Jun) imaging, actives raise or lower the signal. The method in brief: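 Read-out: phospho-c-Jun immunofluorescence (Cy3 secondary) quantified by high-content imaging at 20x, nuclei defined by Hoechst 33342. Human HepG2 liver cells dosed 24 hr, 0.39–200 uM, DMSO 0.5% v/v; gain or loss of signal fitted relative to DMSO.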

Test [8] is described as follows: APR_HepG2_p53Act_72hr: Apredica 72-hour HepG2 Assay for p53 Activation (AID 2282923).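 Also: average cellular p53 protein immunofluorescence intensity in HepG2 cells.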 The note with it: high-content imaging, actives raise or lower the signal. The method, boiled down:
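After 72 h with compound (ten points, 0.39 to 200 uM, final DMSO 0.5% v/v), fixed HepG2 cells were labelled with sheep anti-p53 and Hoechst 33342 and imaged; gain or loss versus DMSO scored.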

The nature of test [9]: APR_HepG2_MitoMass_72hr: Apredica 72-hour HepG2 Assay for Mitochondrial Mass (AID 2282924).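 Also: MitoTracker Red CMXRos stain intensity per cell imaged as mitochondrial mass.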 As to conditions: high-content imaging, actives raise or lower the signal. The method, boiled down:
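Read-out: MitoTracker Red fluorescence intensity from automated imaging (20x, six fields per well) in human HepG2 liver cells. Dosing ran 72 hr, 0.39–200 uM, 0.5% DMSO; bidirectional curve fitting versus DMSO baseline.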

Test [10] in a line: APR_HepG2_NuclearSize_72hr: Apredica 72-hour HepG2 Assay for Nuclear Size (AID 2282925). The note with it: high-content imaging, actives raise or lower the signal. The method in brief: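 Read-out: nuclear diameter from Hoechst 33342 images (ArrayScan, 20x, six fields/well), via cell-cycle image analysis. HepG2 were dosed 0.39–200 uM for 72 hr in 0.5% DMSO. Bidirectional fit relative to DMSO.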

The nature of test [11]: ATG_CRE_CIS: Attagene CIS-FACTORIAL HepG2 Assay for human cAMP Responsive Element (CRE) binding protein 3 (AID 2282926). The note with it: HepG2 CRE cis-reporter, Attagene multiplexed mRNA; actives raise or lower the signal. The method, boiled down: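 Endogenous transcription factor activity read via CRE-regulated reporter transcripts in transfected HepG2 cells. After 24 h exposure, RNA was reverse-transcribed, amplified, fluorescently labelled and sized by capillary electrophoresis; gain or loss fitted against DMSO.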

The target in test [12] is CCAAT/enhancer-binding protein beta (Homo sapiens) (UniProt P17676). Put plainly: ATG_C_EBP_CIS: Attagene CIS-FACTORIAL HepG2 Assay for human CCAAT/Enhancer Binding Protein (C/EBP) beta (AID 2282927). The note with it: HepG2 Attagene cis-factorial transcription factor reporter; actives raise or lower the signal. The method in brief:
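HepG2, transient MRTU transfection, 24 h treatment. RT-PCR plus CE fluorescence; DMSO negative control, bidirectional fit.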

A short description of test [13]: ATG_CMV_CIS: Attagene CIS-FACTORIAL HepG2 Assay for human CMV (Internal Marker) (AID 2282928).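 Also: endpoint acts as a background internal control marker rather than a target.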 As to conditions: HepG2 CMV promoter reporter, transcription factor profiling; actives raise or lower the signal. The method, boiled down: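 Fluorescence intensity of RT-PCR-derived reporter fragments, resolved by capillary electrophoresis, gives the signal. HepG2 liver cells bearing transfected cis-element reporters were treated 24 h; activity in either direction was fit relative to DMSO-treated controls.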

Test [14] can be described thus: ATG_AP_1_CIS: Attagene CIS-FACTORIAL HepG2 Assay for human Activator Protein 1 (AP-1) (AID 2282931). The note with it: HepG2 Attagene cis-factorial AP-1 reporter mRNA; actives raise or lower the signal. The method, boiled down: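 We transfected HepG2 cells transiently with a set of cis-regulated reporter transcription units, dosed them for 24 h, and quantified reporter mRNA via RT-PCR and capillary electrophoresis, scoring gain or loss of signal relative to DMSO.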

The nature of test [15]: ATG_AP_2_CIS: Attagene CIS-FACTORIAL HepG2 Assay for human Activator Protein 2 (AP-2) (AID 2282932). The note with it: HepG2 AP-2 cis-reporter, Attagene transcription factor profiling; actives raise or lower the signal. The method, boiled down:
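Liver-derived HepG2 line, cis-reporter system measuring endogenous factors; 24 h dosing; reporter mRNA detected by fluorescent RT-PCR and capillary electrophoresis.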

Test [16] is described as follows: ATG_BRE_CIS: Attagene CIS-FACTORIAL HepG2 Assay for human Bone Morphogenetic Protein (BMP) Response Element (BRE) (AID 2282933). As to conditions: HepG2 BMP response element reporter, Attagene transcription factor profiling; actives raise or lower the signal. The method, boiled down:
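HepG2 cells transiently transfected with CIS reporter units (endogenous TF activity, BMP response element), dosed 24 h. Reporter mRNA quantified by RT-PCR, fluorescent labelling and capillary electrophoresis; bidirectional fit vs DMSO baseline.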

Test [17] has as its target Retinoic acid receptor alpha (Homo sapiens) (UniProt P10276). Put plainly: ATG_DR5_RAR_CIS: Attagene CIS-FACTORIAL HepG2 Assay for human Retinoic Acid Receptor Alpha (RARE), DR5 submotif (AID 2282934). As to conditions: HepG2 Attagene cis-factorial RARE DR5 reporter, mRNA; actives raise or lower the signal. The method, boiled down:
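After 24 h of chemical exposure, transiently transfected HepG2 cells were lysed for total RNA; the DR5-regulated reporter transcript was quantified via RT-PCR and capillary electrophoresis, with activity fitted bidirectionally against DMSO.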

The nature of test [18]: APR_HepG2_CellLoss_72hr: Apredica 72-hour HepG2 Assay for Cell Loss (AID 2282915). As to conditions: high-content imaging. The method in brief: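 HepG2 cells exposed 72 h to compound at 0.39–200 uM (10 concentrations, duplicate) in 0.5% DMSO. Fixed with 3.7% formaldehyde and Hoechst 33342-stained. Imaged at 20x; nuclear count gives cell number, fitted bidirectionally versus DMSO.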

A short description of test [19]: ATG_DR4_LXR_CIS: Attagene CIS-FACTORIAL HepG2 Assay for human Liver X Receptor (LXR), DR4 submotif (AID 2282929). As to conditions: HepG2 Attagene DR4 cis-reporter, mRNA transcription; actives raise or lower the signal. The method, boiled down:
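Transiently transfected HepG2 liver cells; cis-regulated reporters; 24 h dosing. RT-PCR plus CE read-out of reporter mRNA. DMSO baseline, bidirectional curve fitting.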

Chain of CCAAT/enhancer-binding protein beta (Homo sapiens) (P17676 whole entry, looked up): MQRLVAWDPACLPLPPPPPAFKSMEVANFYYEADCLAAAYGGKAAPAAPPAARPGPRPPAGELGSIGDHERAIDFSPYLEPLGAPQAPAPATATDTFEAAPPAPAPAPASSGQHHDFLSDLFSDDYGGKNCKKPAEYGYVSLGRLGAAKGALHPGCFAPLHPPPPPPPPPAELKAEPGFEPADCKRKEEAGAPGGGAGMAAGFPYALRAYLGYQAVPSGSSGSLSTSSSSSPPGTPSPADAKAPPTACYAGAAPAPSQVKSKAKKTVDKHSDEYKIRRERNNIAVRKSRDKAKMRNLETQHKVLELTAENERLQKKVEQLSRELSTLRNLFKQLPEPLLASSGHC
Chain of Retinoic acid receptor alpha (Homo sapiens) (P10276 whole entry, looked up): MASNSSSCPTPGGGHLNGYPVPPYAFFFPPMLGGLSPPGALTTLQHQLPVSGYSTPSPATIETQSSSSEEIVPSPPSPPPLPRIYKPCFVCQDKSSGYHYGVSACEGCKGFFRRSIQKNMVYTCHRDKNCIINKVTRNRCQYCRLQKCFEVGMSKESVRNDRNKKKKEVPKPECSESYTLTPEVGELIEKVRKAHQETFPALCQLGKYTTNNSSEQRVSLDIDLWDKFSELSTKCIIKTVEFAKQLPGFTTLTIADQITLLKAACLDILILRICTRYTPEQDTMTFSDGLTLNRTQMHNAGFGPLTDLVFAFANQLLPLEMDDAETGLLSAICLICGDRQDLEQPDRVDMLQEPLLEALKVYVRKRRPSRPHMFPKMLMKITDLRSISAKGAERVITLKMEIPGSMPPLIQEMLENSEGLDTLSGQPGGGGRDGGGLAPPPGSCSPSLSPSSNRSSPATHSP

For the compound `Oc1ccc(Cl)cc1Cc1ccccc1`, the concentration at half-maximal activity (AC50) in test [1] was 112 µM (active) and 122 µM (active) and 34.5 µM (active); in test [2] it was 116 µM (active) and 35.4 µM (active) and 66.2 µM (active); in [4], 111 µM (active) and 62.5 µM (active); in [5] it was 114 µM (active) [middle of 4 runs]; in test [6] it was 113 µM (active) and 122 µM (active) and 34.3 µM (active); in test [7], 150 µM (active) and 99 µM (active). The half-maximal activity concentration (AC50) in test [8] was 111 µM (active) and 125 µM (active); in [9] it was 88 µM (active); in test [10], 110 µM (active); in test [11], 13.4 µM (active); in test [12] it was 8.76 µM (active); in [13] it was 15.2 µM (active). Further, the half-maximal activity concentration (AC50) in test [14] is 12.7 µM (active); in test [15] it was 17.6 µM (active); in test [16] it was 9.67 µM (active). Further, the call in test [1], in test [2], in test [3], in test [4], in [5] and in test [6] was inactive. The compound was classed as inactive in test [7], in [8], in test [9], in test [10], in test [11] and in test [12]. Also, the call in test [13], in test [14], in test [15], in test [16] and in [17] was inactive.

On to `CC(C)OC(=O)Nc1cccc(Cl)c1`, for which the compound was called inactive in test [18], in test [1], in test [2], in test [3], in [4] and in test [5]. Also, the outcome in test [6], in [7], in test [8], in [9], in test [10] and in [19] was inactive. For the same compound, the outcome in [14], in test [15], in test [16] and in test [17] was inactive. The AC50 is 15.3 µM (active) in test [11], 22.5 µM (active) in test [12] and 34.1 µM (active) in test [13].

In the case of `COc1cc(OC)nc(NC(=O)NS(=O)(=O)c2cc(NC=O)ccc2C(=O)N(C)C)n1`, the result in test [18], in test [1], in test [2], in test [3], in test [4] and in test [5] was inactive. The compound was called inactive in [6], in test [7], in [8], in test [9], in test [10] and in test [11]. The result in test [13], in test [14], in test [15], in [16] and in test [17] was inactive. Moreover, in test [12], the half-maximal activity concentration (AC50) is 13.3 µM (active).

By AC50 is commonly meant the concentration at which the activity in the assay is half-maximal.
